# Source: ChEMBL document CHEMBL4513216, “Probing the Open Global Health Chemical Diversity Library for Multistage-Active Starting Points for Next-Generation Antimalarials” (ACS Infect Dis, 2020)
# Out of some 69,000 compounds screened, about 8,600 (12%) showed an effect of 50% or more. The full list was thinned out, with strong results kept by preference.
# Test system: Plasmodium berghei
# Assay: Screen against P. berghei liver stage (PbLuc), transformed with Luciferase, at 10uM
# Assay type: functional, HepG2
# Conditions: tested at 10 uM
row,SMILES,INHIBITION [%]
1,CN(Cc1cnn(C)c1)C(=O)c1ccc(=O)n(C)n1,-19.7
2,CC(=O)Nc1nc(C(=O)NCc2ccnc(N3CCCC3)c2)cs1,9.14
3,Cn1cc(C[C@H]2[C@H](O)CCN2Cc2ccc3c(c2)OCO3)cn1,22.9
4,CN(C)c1ncc(-c2ccc(C(N)=O)cc2)c(C2CCNC2)n1 (configuration not stated),6.33
5,CC(=O)c1c(F)cccc1N1CCC(C(N)=O)CC1,-13.1
6,Cc1cccc(NC(C)C(=O)Nc2nccs2)c1 (configuration not stated),79.8
7,Oc1nc(-c2cnccn2)nc2c1CCN(Cc1ccccn1)C2,2.71
8,Cc1cc(CN2Cc3ccccc3CC2c2nnc(C)o2)on1 (configuration not stated),-8.3
9,CC(NC(=O)NCC(F)(F)F)c1nncn1C (configuration not stated),11.5
10,CC(O)CN1CCc2onc(-c3ccccc3F)c2C1 (configuration not stated),-10.9
11,CC(O)CN1CCN(C(=O)c2cccn2Cc2ccccc2)CC1 (configuration not stated),-0.113
12,CCc1ccc(C(=O)N2CCCC2c2nnc3n2CCCCC3)o1 (configuration not stated),57.7
13,NCCC(=O)N1CCC2(CC1)CN(C(=O)c1ccc(Cl)cc1)CCO2,16.8
14,CCC1CN(C(=O)c2ccc(=O)[nH]n2)CCC(=O)N1Cc1ccccc1 (configuration not stated),25
15,Cc1ccccc1-n1cc(-c2ccnc(NC(CO)C(C)C)n2)cn1 (configuration not stated),95.7
16,c1coc(-c2nnc(CN(Cc3cccs3)CC3CCCO3)o2)c1 (configuration not stated),16.6
17,Cc1ccc(S(=O)(=O)NC(=O)CCc2ccco2)cc1N(C)C,-18.9
18,CCN(CC)c1nc2sc(C(=O)N3CCNC(=O)C3)cc2s1,-81.7
19,O=S(=O)(C1CC1)N1C[C@H]2CCC[C@@]2(COCc2ccccn2)C1,43.9
20,CC(C)Cc1nc(CN2CCC(NC(=O)c3cccs3)CC2)no1,24.2
21,CC1CN(CC(=O)NC(=O)NCc2ccccc2)CCO1 (configuration not stated),5.53
22,CC(c1ccccc1)N(C)C(=O)CN1CCCc2cc(F)cc(F)c21 (configuration not stated),76.1
23,Cc1cc(C)c2ncc(C#N)c(NC3CCN(CC(N)=O)CC3)c2c1,-5.705

row,SMILES,INHIBITION [%]
1,Cc1ccc(C(C(=O)O)N2CCCN(Cc3ccccn3)CC2)c(F)c1 (configuration not stated),-1.49
2,COc1cc(NC(=O)c2ccc(CN3CC[C@H](O)C3)cc2)cc(OC)c1,67.6
3,Cc1nc(CN2C(=O)CCC23CCN(Cc2ccoc2)CC3)cs1,-30
4,CCCC(=O)N1CCCN(C(=O)c2oc(C)nc2C)CC1,80
5,NCC1CCCCN1Cc1cc(O)c2cccc(F)c2n1 (configuration not stated),44.7
6,O=C(c1cscn1)N1CCC2(CCN(Cc3nccs3)CC2)CC1,35.7
7,Cc1nc(CN2CCCC(C)(CO)C2)no1 (configuration not stated),68.1
8,O=S(=O)(c1ccccc1)N1CCCC1c1cc[nH]n1 (configuration not stated),18.9
9,CN1CCN(C(=O)c2cccn2C)Cc2cccnc21,16.4
10,CCOCCn1c(=O)[nH]c2cc(C(=O)N(C)Cc3ccno3)ccc21,8.35
11,COc1cc2c(cc1CNC(=O)Cc1cc(C)on1)OC(C)C2 (configuration not stated),47.4
12,CCOC(C)c1nccn1Cc1c(C)noc1C (configuration not stated),3.19
13,Cc1cnc(CN(C)C2CCN(CC(=O)Nc3nccs3)C2)o1 (configuration not stated),9.14
14,Cc1ccccc1N1CC(C)N(C(=O)CCn2cccn2)CC1=O (configuration not stated),64.5
15,Cc1nc(CN2CCCC(CCc3ccccc3C(F)(F)F)C2)co1 (configuration not stated),74.5
16,CC(C)n1cnnc1C1CCCN(C(=O)COCc2ccccc2)C1 (configuration not stated),2.3
17,CNc1cncc(C2CCCN2C(=O)c2ccc3c(c2)CCC3)n1 (configuration not stated),54.5
18,O=C(CN(C1=NCCCC1)c1ccccc1)c1ccc(OC(F)F)cc1,30.8
19,CCn1cnnc1CNC(=O)N(C)C(C)c1cccs1 (configuration not stated),-41.1
20,O=C(CCc1cc2n(n1)CCCNC2)N1CCSCC1,-24.7
21,Cc1noc(CN(C)CC(c2cccs2)N2CCOCC2)n1 (configuration not stated),35.9
22,CC(C)=CCN1C[C@@H]2CC[C@H]1CN(C(=O)c1ccc3c(c1)OCO3)C2,33
23,Cc1cc(NCc2cc3n(n2)CCCN(C(=O)C2CCC2)C3)ncn1,-2.46

row,SMILES,INHIBITION [%]
1,O=C1CN(C(=O)c2cc3ccc(Br)cc3[nH]2)CCN1,-56.7
2,O=C(c1ccnnc1)N1CCN2C[C@H](OCc3cccnc3)C[C@H]2C1,26.4
3,CN(CC(=O)NCCc1ccccn1)C(=O)c1cccs1,11
4,CC(=O)N1CCC2(CCCN(S(=O)(=O)c3ccc(F)cc3)C2)C1 (configuration not stated),-4.82
5,CCN(Cc1nc(COC)no1)C(=O)CCn1c(C)cc2ccccc21,36.7
6,COc1cc(CNCCn2cc(C)cn2)c2c(c1)CC(C)O2 (configuration not stated),75.2
7,COc1ccccc1OCCCc1cccc(C#N)n1,-34.1
8,c1cnc(NCc2nnn3c2CN(Cc2cccs2)CCC3)nc1,24.9
9,O=S(=O)(CCN1CCN(c2ccccc2O)CC1)c1ccc(Cl)cc1,-36.3
10,Cc1ccccc1OCCCC(=O)NC(C)c1nnc2n1CCC2 (configuration not stated),-24.2
11,Cc1cccc(CN(Cn2nc(C)c3c(C)onc3c2=O)C2CC2)c1,-18.9
12,COc1cc(C)ccc1OCc1nc(C(=O)N2CCCNC(=O)C2)co1,63.8
13,CCOCC1CN(Cc2cccc(C#N)c2)Cc2nccn2C1 (configuration not stated),41.8
14,CC(C)c1nn(C)c(N(C)C)c1CNCc1cccc(CN(C)C)c1,21.8
15,CC(C)CC(=O)N1CCCC1c1nccnc1Nc1ncccn1 (configuration not stated),32.3
16,NC(=O)c1cccc(NC(=O)CSc2ccc3c(c2)CCC3)c1,40.6
17,Cc1cnn(CC2CCCCN2C(=O)CCCc2nc(C)no2)c1 (configuration not stated),11.3
18,Cc1ccc(C(=O)NCCSCc2cccs2)cn1,8.75
19,COc1c(CNCCC(=O)NC2CCCC2)c(C(C)C)nn1C,21
20,O=C(c1ccoc1)N1CC[C@H]2[C@H]1CCN2CC1CC1,-6.05
21,Clc1ccc(OCCNCCn2cccn2)cc1,9.14
